These results are taken from PubChem BioAssay (NCATS).

Assay [1] is described as follows: qHTS assay for small molecule agonists of retinoid X receptor alpha signaling (AID 588544).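 On activation: 0% = DMSO basal wells and 100% = reference agonist.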 The note with it: HEK293T RXRa-UAS-bla, beta-lactamase reporter, 18 h; 530 nm emission.
Assay [2] addresses Retinoic acid receptor RXR-alpha (Homo sapiens) (UniProt P19793). The assay is described as above. The settings on record: HEK293T RXRa-UAS-bla, beta-lactamase reporter, 18 h; series mostly up to 76.7 µM.
For assay [3], the target named is Thyroid hormone receptor beta (Homo sapiens) (UniProt P10828). The assay is described as follows: qHTS assay for small molecule agonists of thyroid hormone receptor beta signaling (AID 588545).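 Further: 0% = DMSO only and 100% = 10 nM T3.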 The settings on record: TR-UAS-bla GripTite HEK 293, beta-lactamase ratio, agonist mode, 18 h, percent of T3 response, DMSO as zero; series mostly up to 76.7 µM. Put shortly: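 Stimulation of a TR-driven beta-lactamase reporter was quantified in GripTite HEK 293 cells. Compound series ran for 18 hrs; curves were normalized to T3 and DMSO controls and fitted to yield EC50.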

Assay [4] in a line: qHTS assay for small molecule antagonists of retinoid X receptor alpha signaling (AID 588546; active means well fitted inhibition curve with a large enough effect in the signal ratio, with a control signal flat, not every such curve was filed as active; the % refers to the signal ratio;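 further: cells stimulated with 9-cis-retinoic acid as agonist; on the % scale 0 is the no-effect control and ±100 the full control effect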). The settings on record: HEK293T RXRa-UAS-bla, beta-lactamase ratio, antagonist mode; measured here: W530 green channel, cytotoxicity proxy. Put shortly: (§1)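 Beta-lactamase reporter inhibition, read as CCF4 fluorescence ratio (ex 405, em 460/530 nm) after 2 h at RT. HEK293T UAS-bla cells, 2500/well, were stimulated with 9-cis-RA at 500 or 100 nM final alongside test compound for 18 h at 37 C.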

For assay [5], the target named is Retinoic acid receptor RXR-alpha (Homo sapiens) (UniProt P19793). The description is as above. The settings on record: HEK293T RXRa-UAS-bla, beta-lactamase ratio, antagonist mode. Put shortly: as §1
In assay [6] the target is Thyroid hormone receptor beta (Homo sapiens) (UniProt P10828). The assay is described as follows: qHTS assay for small molecule antagonists of thyroid hormone receptor beta signaling (AID 588547; active means well fitted inhibition curve with a large enough effect in the signal ratio, with a control signal flat, not every such curve was filed as active; the % refers to the signal ratio;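 further: cells stimulated with 0.4 nM T3 agonist during compound exposure; on the % scale 0 is the no-effect control and ±100 the full control effect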). The note with it: TR-UAS-bla HEK293, beta-lactamase ratio, antagonist mode, 18 h. The gist of the method: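 TR-UAS-bla GripTite HEK293 cells in 2% charcoal/dextran FBS medium were preincubated 4 h at 37 C, given compound (0.59 nM to 92 uM) plus 0.4 nM T3 (final) for 18 h, then CCF4 for 2 h at RT; Hill fit gave IC50.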

Assay [7] has as its target Voltage-gated inwardly rectifying potassium channel KCNH2 (Homo sapiens) (UniProt Q12809). Briefly: qHTS Assay for Small Molecule Inhibitors of the Human hERG Channel Activity (AID 588834; active means well fitted curve in the direction sought with a large enough effect; an effect the other way counts as inactive or inconclusive;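 further: top concentration of the series differs between compounds; on the % scale 0 is the no-effect control and ±100 the full control effect; lower thallium flux fluorescence means stronger hERG block; nearly all actives have a fitted effect of over 50% in size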). The note with it: U2OS BacMam hERG, FluxOR thallium flux fluorescence; series mostly up to 92.2 µM. Put shortly:
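U2OS cells transduced with hERG via BacMam (MOI ~100), plated 2000/well, loaded with FluxOR thallium dye, compound ~10 min, then stimulation buffer; fluorescence decrease read kinetically; AC50 from Hill fits.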

Assay [8] is described as follows: qHTS assay for small molecule activators of the p53 signaling pathway (AID 651743; active means well fitted activation curve with a large enough effect in the signal ratio, not every such curve was filed as active; the % refers to the signal ratio; further: % of control where 0% means no effect). The note with it: HCT-116 p53RE-bla, beta-lactamase FRET ratio, 16 h; stronger effect = higher value. Put shortly: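 Cell-based beta-lactamase reporter (p53 response elements, HCT-116 background). After a 5-hour preincubation, cells received compound for 16 hours at 37 C; substrate development ran 2 hours at room temperature.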

A short description of assay [9]: qHTS assay for small molecule activators of the nuclear factor-kappa B (NF-kB) signaling pathway (AID 651749; active means well fitted activation curve with a large enough effect in the signal ratio; the % refers to the signal ratio; further: % of control where 0% means no effect). The settings on record: NF-kB-bla ME-180 cells, beta-lactamase FRET ratio, 16 h; stronger effect = higher value. Put shortly:
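Screening used 2,000 ME-180 reporter cells per well exposed to pinned compound (23 nL) or DMSO; after 16 hr at 37C, beta-lactamase expression under NF-kB control was assessed through FRET.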

Assay [10] is described as follows: qHTS assay for small molecule disruptors of the mitochondrial membrane potential - 1 hr assay (AID 651754). Further: on the % scale 0 is the no-effect control and ±100 the full control effect; nearly all actives have a fitted effect of over 35% in size. The settings on record: series mostly up to 92.2 µM. Put shortly: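 HepG2, 2,000 cells/well, overnight attachment; cpd or DMSO 1 hr, 37C/5% CO2; Mito-MPS dye 30 min, 37C; fluorescence monomer (490/535) and aggregate (540/590).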
Assay [11] in a line: qHTS assay for small molecule disruptors of the mitochondrial membrane potential - 5 hr assay (AID 651755). Further: on the % scale 0 is the no-effect control and ±100 the full control effect; nearly all actives have a fitted effect of over 40% in size. The settings on record: JC-1-type ratio dye; series mostly up to 92.2 µM. Put shortly: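 HepG2 cells, attached overnight at 37C, were exposed to compound or DMSO for 5 hr at 37C, 5% CO2. Mito-MPS dye was then added for 30 min, and fluorescence read at 490/535 nm (monomers) and 540/590 nm (aggregates).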

For assay [12], the target named is Tumor necrosis factor (Homo sapiens) (UniProt P01375). Briefly: qHTS assay to identify small molecules that stimulate Tumor Necrosis Factor-alpha (TNF-alpha) secretion (AID 651757; active means well fitted curve in the direction sought with a large enough effect in the signal ratio; the % refers to the signal ratio; further: 0% is about no effect). The note with it: Human cells, HTRF 665/615 ratio; series mostly up to 92.2 µM. The gist of the method: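 Read-out is HTRF, a TR-FRET sandwich of cryptate- and XL665-labeled anti-TNF-alpha antibodies detecting cytokine secreted by THP-1 cells. Cells had been incubated with test compounds at 37 C for 17 hrs beforehand.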

Assay [13] in a line: qHTS assay to identify small molecules that stimulate interleukin-8 (IL-8) secretion (AID 651758; active means well fitted activation curve with a large enough effect in the signal ratio; the % refers to the signal ratio; further: 0% is about no effect). The note with it: HTRF ratio (665/615); series mostly up to 92.2 µM. The gist of the method:
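THP-1, 2000 cells/well; cpd 16 h, 37 C; add cryptate + XL665 anti-IL-8 Abs; RT 1-3 h; TR-FRET read.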

The target in assay [14] is Peroxisome proliferator-activated receptor alpha (Homo sapiens) (UniProt Q07869). Briefly: qHTS assay for small molecule agonists of the peroxisome proliferator-activated receptor alpha (PPARalpha) signaling pathway (AID 651778; active means well fitted curve in the direction sought with a large enough effect; an effect the other way counts as inactive or inconclusive; further: % of control where 0% means no effect). The note with it: PathHunter PPARalpha complementation, chemiluminescence, 6 h; stronger effect = higher value. The gist of the method: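 Cells plated at 2,000/well and held overnight at 37 C, 5% CO2, then compound added by pin tool for 6 hr; after PathHunter detection reagent and 60 min at room temperature, chemiluminescence from enzyme complementation was read.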

Assay [15] has as its target Nuclear receptor ROR-gamma (Homo sapiens) (UniProt P51449). Briefly: qHTS assay for small molecule antagonists of the retinoid-related orphan receptor gamma (ROR-gamma) signaling pathway (AID 651802; active means well fitted curve in the direction sought with a large enough effect; an effect the other way counts as inactive or inconclusive;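 further: luciferase reporter luminescence driven by ROR response element; on the % scale 0 is the no-effect control and ±100 the full control effect; nearly all actives have a fitted effect of over 60% in size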). The note with it: ROR-gamma antagonist cell reporter assay; series mostly up to 92.2 µM. Put shortly: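 CHO, TET-inducible ROR + RORE-LUC reporter, 1536-well qHTS. Compound pinned, doxycycline added, 16hr 37C/5% CO2. ONE-Glo, 30 min RT, luminescence; signal drop scored as antagonism.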

Assay [16] can be described thus: qHTS assay for small molecule agonists of the antioxidant response element (ARE) signaling pathway measured by Nrf2-dependant transcriptional activity (AID 720636; active means well fitted curve in the direction sought with a large enough effect in the repeat runs; an effect the other way counts as inactive or inconclusive; further: % of control where 0% means no effect). The note with it: ARE-luc HepG2, Nrf2 luciferase reporter, 16 h; series mostly up to 92.4 µM. Put shortly:
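ARE-luc HepG2 cells carrying an Nrf2-responsive luciferase reporter, in medium with 1% dialyzed FBS, exposed to compound for 16 hr at 37 C, 5% CO2. Luminescence read 30 min after ONE-Glo addition.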

Assay [17] in a line: qHTS assay for small molecule agonists of the antioxidant response element (ARE) signaling pathway measured by Nrf2-dependant transcriptional activity - cell viability counter screen (AID 720653; active means well fitted curve in the direction sought with a large enough effect in the repeat runs; an effect the other way counts as inactive or inconclusive; further: on the % scale 0 is the no-effect control and ±100 the full control effect). The note with it: ARE-bla HepG2 viability, CellTiter-Glo ATP luminescence, 16 h; stronger effect = lower value. Put shortly:
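ARE-bla HepG2 cells (2,000/well) rested 5 hrs at 37C/5% CO2, then exposed to compounds in DMSO for 16 hrs. Viability was read in the same wells as intracellular ATP by luminescence, 30 min at room temperature after reagent addition.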

Assay [18] in a line: qHTS assay for environmental chemicals that activate the Aryl hydrocarbon Receptor (AhR) signaling pathway (AID 651777; active means well fitted curve in the direction sought with a large enough effect; an effect the other way counts as inactive or inconclusive; further: % of control where 0% means no effect; nearly all actives have a fitted effect of over 15% in size). The settings on record: 1A2-DRE human hepatoma cells, luciferase, 24 h; activation: stronger effect = higher value. Put shortly: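 Human hepatoma 1A2-DRE cells stably carrying a DRE/CYP1A2 promoter–luciferase reporter, 1,200 cells/well, exposed to compound 24 hr at 37 C. Luciferase read by One-Glo luminescence after 30 min at room temperature; increased signal marks AhR activation.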

A short description of assay [19]: qHTS assay for small molecule antagonists of the retinoid-related orphan receptor gamma (ROR-gamma) signaling pathway - cell viability counter screen (AID 720652; active means well fitted curve in the direction sought with a large enough effect in the repeat runs; an effect the other way counts as inactive or inconclusive;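 further: compound exposure lasted 16 hr before ATP read; on the % scale 0 is the no-effect control and ±100 the full control effect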). The settings on record: RORgamma reporter cell line viability counter screen; series mostly up to 92.2 µM. Put shortly:
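Luminescence from CellTiter-Glo after 30 min at room temperature reported cellular ATP as the cytotoxicity measure. Cells were the CHO reporter line with doxycycline-induced ROR-gamma expression, exposed to compound for 16 hr at 37 C.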

Assay [20] can be described thus: qHTS assay for small molecule agonists of the antioxidant response element (ARE) signaling pathway (AID 651741; active means well fitted activation curve with a large enough effect in the signal ratio; the % refers to the signal ratio; further: potency means the concentration at half of the fitted maximal effect; on activation: % of control where 0% means no effect). The note with it: HepG2 ARE-bla reporter, beta-lactamase FRET ratio, 16 h; series mostly up to 96 µM. The gist of the method:
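Compounds in DMSO are pinned onto HepG2 ARE-bla cells (2,000/well) that were preincubated 5 h; plates stay 16 h at 37 C, then beta-lactamase activity is detected with LiveBLAzer B/G substrate by fluorescence.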

SMILES strings stand for the structures. Values joined by “and” are separate entries in the source; they are usually repeats but may differ in a detail not shown here. Identical values can stand only once. Records with an inconclusive call do not appear. Active and inactive are the calls of the source. Unless noted, the call rests on the fitted dose curve.

Chain of Thyroid hormone receptor beta (Homo sapiens) (P10828 whole entry, looked up): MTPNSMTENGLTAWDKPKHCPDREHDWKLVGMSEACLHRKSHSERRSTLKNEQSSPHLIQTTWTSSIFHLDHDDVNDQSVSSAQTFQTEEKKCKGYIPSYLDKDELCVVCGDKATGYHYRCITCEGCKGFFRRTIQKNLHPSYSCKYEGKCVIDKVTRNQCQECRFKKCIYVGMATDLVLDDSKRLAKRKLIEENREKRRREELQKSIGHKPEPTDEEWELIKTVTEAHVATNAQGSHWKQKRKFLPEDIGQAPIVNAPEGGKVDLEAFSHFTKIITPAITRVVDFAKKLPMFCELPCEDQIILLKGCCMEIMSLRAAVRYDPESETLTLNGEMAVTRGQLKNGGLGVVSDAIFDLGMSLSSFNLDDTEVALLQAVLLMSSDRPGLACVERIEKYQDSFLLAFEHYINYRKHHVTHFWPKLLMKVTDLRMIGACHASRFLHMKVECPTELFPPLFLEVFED
Chain of Tumor necrosis factor (Homo sapiens) (P01375 whole entry, looked up): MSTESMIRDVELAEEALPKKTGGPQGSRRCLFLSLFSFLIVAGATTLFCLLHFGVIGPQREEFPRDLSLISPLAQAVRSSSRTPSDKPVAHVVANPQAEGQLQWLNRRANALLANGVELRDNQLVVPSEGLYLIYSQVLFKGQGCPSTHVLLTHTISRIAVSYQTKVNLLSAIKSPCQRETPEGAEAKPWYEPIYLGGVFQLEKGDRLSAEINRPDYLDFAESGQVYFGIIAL
Chain of Voltage-gated inwardly rectifying potassium channel KCNH2 (Homo sapiens) (Q12809 whole entry, looked up): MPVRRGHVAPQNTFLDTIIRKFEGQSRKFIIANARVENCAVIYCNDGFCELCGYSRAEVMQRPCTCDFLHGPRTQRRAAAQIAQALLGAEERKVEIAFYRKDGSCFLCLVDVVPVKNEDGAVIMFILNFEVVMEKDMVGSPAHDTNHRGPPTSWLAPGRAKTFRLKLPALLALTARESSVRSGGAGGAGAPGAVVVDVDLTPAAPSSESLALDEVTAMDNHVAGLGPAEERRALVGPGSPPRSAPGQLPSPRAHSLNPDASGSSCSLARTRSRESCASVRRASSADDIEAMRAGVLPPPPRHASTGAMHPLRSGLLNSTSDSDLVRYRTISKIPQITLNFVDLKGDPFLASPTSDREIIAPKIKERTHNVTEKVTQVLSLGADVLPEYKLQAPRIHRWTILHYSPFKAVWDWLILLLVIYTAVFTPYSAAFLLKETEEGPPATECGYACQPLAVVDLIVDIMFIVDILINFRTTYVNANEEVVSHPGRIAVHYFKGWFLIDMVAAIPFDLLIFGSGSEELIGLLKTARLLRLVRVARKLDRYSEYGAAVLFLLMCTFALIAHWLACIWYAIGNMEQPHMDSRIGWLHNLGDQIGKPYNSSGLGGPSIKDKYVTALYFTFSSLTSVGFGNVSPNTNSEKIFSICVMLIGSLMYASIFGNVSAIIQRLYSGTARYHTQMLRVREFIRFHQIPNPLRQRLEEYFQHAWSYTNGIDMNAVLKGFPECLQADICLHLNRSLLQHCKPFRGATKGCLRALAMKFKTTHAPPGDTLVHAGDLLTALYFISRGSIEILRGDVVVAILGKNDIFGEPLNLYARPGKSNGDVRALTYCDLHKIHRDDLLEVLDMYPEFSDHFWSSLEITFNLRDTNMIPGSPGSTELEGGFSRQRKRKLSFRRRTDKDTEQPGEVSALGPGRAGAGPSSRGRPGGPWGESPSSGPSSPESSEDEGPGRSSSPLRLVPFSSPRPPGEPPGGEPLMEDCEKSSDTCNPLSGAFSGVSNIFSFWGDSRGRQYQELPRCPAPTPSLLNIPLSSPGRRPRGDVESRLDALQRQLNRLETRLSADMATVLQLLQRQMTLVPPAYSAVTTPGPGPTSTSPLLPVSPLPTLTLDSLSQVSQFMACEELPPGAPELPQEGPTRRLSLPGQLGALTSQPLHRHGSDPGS
Chain of Nuclear receptor ROR-gamma (Homo sapiens) (P51449 whole entry, looked up): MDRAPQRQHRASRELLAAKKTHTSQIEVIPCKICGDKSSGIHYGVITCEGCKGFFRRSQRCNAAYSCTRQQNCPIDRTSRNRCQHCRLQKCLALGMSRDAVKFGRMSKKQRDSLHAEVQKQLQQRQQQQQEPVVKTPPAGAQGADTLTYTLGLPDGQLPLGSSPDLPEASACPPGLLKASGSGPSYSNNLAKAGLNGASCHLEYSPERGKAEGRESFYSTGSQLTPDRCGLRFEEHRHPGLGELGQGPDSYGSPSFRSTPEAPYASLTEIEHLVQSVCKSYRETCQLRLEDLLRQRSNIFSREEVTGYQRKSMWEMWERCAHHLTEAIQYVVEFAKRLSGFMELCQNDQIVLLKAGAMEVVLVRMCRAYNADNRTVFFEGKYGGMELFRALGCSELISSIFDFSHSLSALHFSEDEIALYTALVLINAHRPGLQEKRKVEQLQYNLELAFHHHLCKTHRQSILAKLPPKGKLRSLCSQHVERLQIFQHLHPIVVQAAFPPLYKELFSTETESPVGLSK
Chain of Retinoic acid receptor RXR-alpha (Homo sapiens) (P19793 whole entry, looked up): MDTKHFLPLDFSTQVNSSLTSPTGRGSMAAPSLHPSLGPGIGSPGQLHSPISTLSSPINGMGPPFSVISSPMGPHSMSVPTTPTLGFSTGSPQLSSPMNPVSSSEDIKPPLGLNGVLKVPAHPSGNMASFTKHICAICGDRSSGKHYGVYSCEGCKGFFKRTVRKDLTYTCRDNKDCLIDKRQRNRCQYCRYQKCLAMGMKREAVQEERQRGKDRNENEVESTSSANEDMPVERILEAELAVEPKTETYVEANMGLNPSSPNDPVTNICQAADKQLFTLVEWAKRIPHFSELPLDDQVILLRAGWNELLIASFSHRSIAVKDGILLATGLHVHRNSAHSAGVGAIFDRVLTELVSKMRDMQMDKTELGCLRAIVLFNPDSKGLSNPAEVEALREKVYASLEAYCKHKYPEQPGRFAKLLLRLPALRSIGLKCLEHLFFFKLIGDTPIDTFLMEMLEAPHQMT
Chain of Peroxisome proliferator-activated receptor alpha (Homo sapiens) (Q07869 whole entry, looked up): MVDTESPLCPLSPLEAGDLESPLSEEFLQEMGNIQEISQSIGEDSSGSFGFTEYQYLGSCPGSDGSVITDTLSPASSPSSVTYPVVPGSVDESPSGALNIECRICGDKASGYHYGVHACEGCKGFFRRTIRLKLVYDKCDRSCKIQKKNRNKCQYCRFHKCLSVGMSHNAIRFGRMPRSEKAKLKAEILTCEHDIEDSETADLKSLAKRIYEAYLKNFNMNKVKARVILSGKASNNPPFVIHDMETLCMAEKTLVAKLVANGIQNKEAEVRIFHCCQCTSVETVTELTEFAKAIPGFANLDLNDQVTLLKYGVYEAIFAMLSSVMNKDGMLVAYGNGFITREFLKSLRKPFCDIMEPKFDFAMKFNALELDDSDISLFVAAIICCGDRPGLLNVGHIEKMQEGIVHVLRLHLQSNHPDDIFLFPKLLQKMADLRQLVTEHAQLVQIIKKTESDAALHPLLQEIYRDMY

As for `Cc1cccc(C)c1O`, the max response in assay [1] was -16.7%; in assay [4], 3.79%; in assay [5], -1.13% (inactive); in assay [14] it was -7.29% (inactive); in assay [17] it was 8.44% (inactive). Also, the compound was classed as inactive in assay [2], in assay [3] and in assay [16]. In addition, the activity change % (negative = inhibition) in [6] was -9.8% (inactive). Besides, the Potency result in assay [7], in assay [10], in [11], in [12], in assay [13] and in assay [15] was “inactive” throughout. The activation in assay [8] is -0.5% (inactive); in [9] it was -0.357% (inactive).

Regarding `CC=C(Cl)Cl`, the max response in assay [1] is -16.9%; in assay [4] it was -7.38%; in assay [5] it was -5.31% (inactive); in [14] it was -5.05% (inactive). For the same compound, the call in assay [2] and in assay [3] was inactive. In addition, the activity change % (negative = inhibition) in assay [6] was -14.6% (inactive). Besides, the Potency entry in assay [7], in assay [10], in [11], in [12], in assay [15] and in assay [19] was “inactive” throughout. Besides, the activation in assay [8] was -2.14% (inactive); in assay [9], -0.14% (inactive); in [18], -0.394% (inactive).

Regarding `C1CCC2OC2C1` (centres undefined), the max response in assay [1] was 6.92%; in assay [4], -13.8%; in assay [5], 6.91% (inactive); in assay [14] it was -2.34% (inactive); in assay [17] it was -3.72% (inactive). Further, the compound was called inactive in assay [2], in assay [3] and in [16]. The activity change % (negative = inhibition) in assay [6] is 14.7% (inactive). Further, the Potency result in assay [7], in assay [20], in [10], in assay [11], in [12] and in [15] was “inactive” each time. For the same compound, in [19], the Potency entry is “inactive”.

On to `Cc1ccc2oc(=O)ccc2c1`, for which the max response is 0.296% and 3.97% in [1]; -0.906% in assay [4]; -15.9% (inactive) in assay [5]; 7.89% (inactive) and -0.114% (inactive) in assay [14]. Moreover, the outcome in assay [2] and in assay [3] was inactive. Also, the activity change % (negative = inhibition) in [6] was -13% (inactive) and 13.3% (inactive). Moreover, the Potency result in assay [7], in assay [10], in assay [11], in assay [12] and in assay [19] was “inactive” throughout. Further, in [20], the Potency was 8.63 µM (active). Further, the activation in assay [9] is -0.483% (inactive) and -1.78% (inactive); in [18], 8.69% (inactive) and -0.308% (inactive).

Regarding `ClCCl`, the max response in assay [1] is -5.75%; in assay [4], 3.57%; in assay [5], 5.83% (inactive); in assay [14], -6.14% (inactive). Also, the compound was classed as inactive in [2], in assay [3] and in assay [16]. Also, the activity change % (negative = inhibition) in assay [6] is 0.0464% (inactive). Also, the Potency entry in assay [7], in assay [20], in assay [10], in assay [11], in [12] and in [15] was “inactive” throughout. The Potency entry in assay [19] was “inactive”. The activation in assay [18] was 0.008% (inactive).

With `C=C(C)C(=O)OC`, the max response in assay [1] was -17.1%; in [4], -11.6%; in assay [5], -3.12% (inactive); in assay [14] it was 0.595% (inactive); in assay [17] it was 4.29% (inactive). In addition, the call in [2], in assay [3] and in assay [16] was inactive. Further, the activity change % (negative = inhibition) in [6] is -1.4% (inactive). The Potency result in [7], in assay [10], in assay [11], in assay [12], in assay [15] and in assay [19] was “inactive” throughout. The activation is -0.845% (inactive) in assay [8], -2.84% (inactive) in [9] and 0.279% (inactive) in assay [18].

Regarding `Cc1cccc(C)c1[N+](=O)[O-]`, the max response in assay [1] is 18.2% and 6.02%; in assay [4], 3.43% and -1.96%; in assay [5] it was -16.7% (inactive) and -18.1% (inactive); in assay [14] it was 0.937% (inactive) and 0.387% (inactive). In addition, the compound was classed as inactive in [2], in [3] and in assay [16]. Further, the activity change % (negative = inhibition) in assay [6] is 3.5% (inactive) and -3.75% (inactive). Also, the Potency result in [7], in assay [20], in [11], in assay [12], in assay [13] and in [15] was “inactive” in each case. Moreover, the Potency entry in [19] was “inactive”. Besides, the activation in assay [18] is -1.35% (inactive) and 15.8% (inactive).
